This is an account of results in PubChem BioAssay (NCATS).

Structures are written as SMILES. Results filed as inconclusive are left out. Active and inactive are the calls of the source. Calls follow the shape of the dose curve; as a rule, active = well fitted inhibition curve with a large enough effect; inconclusive = small, poorly fitted or top-dose-only effect; inactive = flat fitted curve, though single readings scatter.
Potency is read from the fitted curve at half-maximal effect.

This assay has as its system DFO2036. The assay is described as follows: qHTS profiling for inhibitors of Plasmodium falciparum proliferation (AID 504749). Also: nearly all actives have a fitted effect of over 60% in size.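 As to activity, negative = inhibition: 0% = DMSO vehicle and full inhibition = artemisinin control.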 As to conditions: P. falciparum in erythrocytes, SYBR Green DNA, 72 h; series mostly up to 12.8 µM; activity, negative = inhibition: at the top concentration. From the text: NIH National Institute of Allergy and Infectious Diseases [NIAID] NIH Chemical Genomics Center [NCGC] MLPCN Grant: None Assay Provider: Xinzhuan Su, NIAID NCGC Assay Overview: Plasmodium falciparum is a virulent malarial parasite that kills 1-2 million people worldwide each year. Transmitted by mosquitoes, the sporozoite form of the parasite enters the blood stream to infect hepatocytes, where they become merozoites that infect red blood cells (erythrocytes). Within erythrocytes, merozoites begin a […] cycle of growth and division, after which the parasite is released to infect new red blood cells. Gametocytes, which form within erythrocytes as well, circulate in the bloodstream and are ingested by the mosquito, thereby completing the life cycle. To profile malarial isolates for differential chemical responses and to identify inhibitors of malarial growth, an assay that measures P. falciparum growth and replication within erythrocytes was employed. This assay uses a DNA binding fluorescent dye (SYBR Green) to detect parasite DNA following cell lysis. Because mature erythrocytes lack DNA, only Plasmodium-derived DNA is detected.
NCGC Assay Protocol Summary: The SYBR Green viability assay was adapted from a method described previously (Plouffe et al., 2008). For screening 3 ul culture medium was dispensed into 1536 well black clear bottom plates (Aurora Biotechnologies) using a Multidrop Combi (Thermo Fisher Scientific Inc.), 23 nL compounds in DMSO were added by a pin tool (Kalypsys), and 5 ul of erythrocytes infected with P. falciparum (0.3% parasitemia, 2.5% hematocrit final concentration) were added. The plates were incubated at 37 C in a humidified incubator in 5% CO2 for 72 h, and 2 ul lysis buffer (20 mM Tris HCl, 10 mM EDTA, 0.16% saponin, 1.6% triton X, 10X SYBR Green I supplied as 10,000X […] by Invitrogen) was added to each well. The plates were mixed for 25 sec with gentle shaking and incubated overnight at room temperature in the dark. The following morning, fluorescence intensity at 485(14) nm excitation and 535(25) nm emission wavelengths was measured on an EnVision (Perkin Elmer) plate reader. Plate reads were normalized relative to the control inhibitor (0.29 uM artemisinin) and vehicle (DMSO) wells present on each plate and then corrected by an algorithm using vehicle-only control plates at the beginning and end of the compound plate stack.
(In general: qHTS replaces the single test concentration by a dilution series.)
In the case of `CN(C)CCCOC1C(C(O)CO)OC2OC(C)(C)O[C@@H]21` (stereo not given in full), the “activity, negative = inhibition” value is 12.3% [at 28.7 µM] (inactive).

Take `CNC1CC(N)[C@H](O)[C@@H](O[C@@H]2OC(CO)C3OC4(OC(C(N)CO)C(O)C(O)C4O)O[C@@H]3[C@H]2O)C1O` (stereo not given in full): the “activity, negative = inhibition” value is 2.51% [at 28.7 µM] (inactive).

Take `CCN(CCCCOC(=O)c1ccc(OC)c(OC)c1)[C@@H](C)Cc1ccc(OC)cc1`: the “activity, negative = inhibition” value is -4.32% (inactive).

Take `O[C@@](CCN1CCCC1)(c1ccccc1)C1CCCCC1`: the “activity, negative = inhibition” value is -17.6% (inactive).

Turning to `CCC(=O)[C@@]1(C)[C@H](C)C[C@@H]2[C@@H]3CCC4=CC(=O)C=C[C@@]4(C)[C@H]3[C@H](O)C[C@]21C`, the “activity, negative = inhibition” value is 4.08% (inactive).

Turning to `CC(=O)OCC(=O)[C@@]1(O)CC[C@@H]2[C@H]3CCC4=CC(=O)C=C[C@]4(C)[C@]3(F)[C@@H](O)C[C@@]21C`, the “activity, negative = inhibition” value was 5.32% (inactive).

Regarding `C1CCN2C[C@@H]3C[C@@H](CN4CCCC[C@H]34)[C@H]2C1`, the “activity, negative = inhibition” value is -4% (inactive).

As for `CC(C)(C)NC(=O)[C@@H]1CC[C@@H]2[C@@H]3CC[C@@H]4NC(=O)C=C[C@@]4(C)[C@H]3CC[C@]21C`, the “activity, negative = inhibition” value is 10.7% (inactive).

With `C[N+]12CCC(CC1)[C@@H](OC(=O)C(O)(c1ccccc1)c1ccccc1)C2`, the “activity, negative = inhibition” value was 9.43% (inactive).

Consider `NC[C@@H]1O[C@H](O[C@H]2[C@H](O)[C@H](O[C@@H]3O[C@H](CO)[C@@H](O)[C@H](N)[C@@H]3O)[C@@H](N)C[C@H]2N)[C@@H](O)[C@H](O)[C@@H]1O`, for which the “activity, negative = inhibition” value is 1.29% (inactive).

As for `CO[C@@H]1C[C@H](O[C@H]2[C@@H](C)[C@H](O[C@@H]3O[C@@H](C)C[C@@H](N(C)C)[C@@H]3OC(C)=O)[C@H](C)C[C@]3(CO3)C(=O)[C@H](C)[C@H](OC(C)=O)[C@H](C)[C@H](C)OC(=O)[C@@H]2C)O[C@H](C)[C@@H]1OC(C)=O`, the “activity, negative = inhibition” value was -26.8% (inactive).

Turning to `CC1(C)OC2CC(=O)OC[C@@]23C1CC(=O)[C@]1(C)C3CC[C@@]2(C)C(c3ccoc3)OC(=O)C3O[C@@]321` (stereo not given in full), the “activity, negative = inhibition” value was 2.57% [at 28.7 µM] (inactive).

Take `C[C@@]12CC[C@H]3[C@@H](CCC4=CC(=O)CC[C@]43C)[C@H]1CC[C@H]2C(=O)CO`: the “activity, negative = inhibition” value is -3.2% (inactive).

For `CC1=C(C(=O)O)N2C(=O)[C@@H](NC(=O)[C@@H](N)c3ccc(O)cc3)[C@@H]2SC1`, the “activity, negative = inhibition” value was 6.34% (inactive).

As to `C[C@]1(c2ccccc2)OC(C(=O)O)=CC1=O`, the “activity, negative = inhibition” value was 0.834% [at 28.7 µM] (inactive).

In the case of `COc1cc2nc(N3CCN(C(=O)[C@@H]4COc5ccccc5O4)CC3)nc(N)c2cc1OC`, the “activity, negative = inhibition” value was -9.41% [at 28.7 µM] (inactive).

Take `CCCC[C@H](CC)CN1CN(C[C@@H](CC)CCCC)CC(C)(N)C1`: the “activity, negative = inhibition” value is -4.33% (inactive).

`CCC(C)C(=O)OC1CCC=C2C=CC(C)C(CCC3CC(O)CC(=O)O3)[C@@H]21` (stereo not given in full): the “activity, negative = inhibition” value is 14% [at 28.7 µM] (inactive).

As to `C[C@]12C=CC(=O)C=C1CCC1C2C(O)C[C@]2(C)C1CC[C@]2(O)C(=O)CO` (stereo not given in full), the “activity, negative = inhibition” value is 15.8% [at 28.7 µM] (inactive).

As to `C[C@]12CCC(=O)C=C1CCC1C2C(=O)C[C@]2(C)C1CC[C@]2(O)C(=O)CO` (stereo not given in full), the “activity, negative = inhibition” value is 8.36% [at 28.7 µM] (inactive).

Take `CCC(=O)O[C@@]1(C(=O)CCl)C(C)CC2C3CCC4=CC(=O)C=C[C@@]4(C)[C@]3(F)C(O)C[C@]21C` (stereo not given in full): the Potency was 10 µM (active).

For the molecule `Cn1nnnc1SCC1=C(C(=O)O)N2C(=O)[C@@H](NC(=O)[C@@H](O)c3ccccc3)[C@@H]2SC1`, the “activity, negative = inhibition” value was 8.41% (inactive).

Turning to `C[C@H]1CS(=O)(=O)CCN1/N=C\c1ccc([N+](=O)[O-])o1`, the “activity, negative = inhibition” value is -7.96% (inactive).

As for `O=C(O)COCCN1CCN([C@@H](c2ccccc2)c2ccc(Cl)cc2)CC1`, the “activity, negative = inhibition” value is 12.8% (inactive).

For `CO[C@]1(NC(=O)[C@H](C(=O)O)c2ccc(O)cc2)C(=O)N2C(C(=O)O)=C(CSc3nnnn3C)CO[C@H]21`, the “activity, negative = inhibition” value is 10.8% (inactive).

Regarding `CC(=O)[C@@]1(O)CC[C@H]2[C@H]3C[C@@H](C)C4=CC(=O)C=C[C@]4(C)[C@@]3(F)[C@@H](O)C[C@]21C`, the “activity, negative = inhibition” value was -35.3% (inactive).

Take `CO[C@H]1[C@@H](OC(N)=O)[C@H](O)[C@@H](Oc2ccc3c(O)c(NC(=O)c4ccc(O)c(CC=C(C)C)c4)c(=O)oc3c2C)OC1(C)C`: the “activity, negative = inhibition” value is -1.41% (inactive).

With `CCOC(=O)[C@H](CCc1ccccc1)N[C@@H](C)C(=O)N1[C@H](C(=O)O)C[C@H]2CCC[C@@H]21`, the “activity, negative = inhibition” value is 9.67% [at 28.7 µM] (inactive).

As to `C=CC1=C(C(=O)O)N2C(=O)[C@@H](NC(=O)/C(=N\OCC(=O)O)c3csc(N)n3)[C@@H]2SC1`, the “activity, negative = inhibition” value is 0.653% (inactive).

As to `C[C@@]12C=CC(=O)C=C1CCC1C3CC(O)[C@@](O)(C(=O)CO)[C@]3(C)CC(O)[C@]12F` (stereo not given in full), the “activity, negative = inhibition” value was 1.32% [at 28.7 µM] (inactive).

In the case of `Cc1ccc(S(=O)(=O)NC(=O)NN2C[C@H]3CCC[C@@H]3C2)cc1`, the “activity, negative = inhibition” value is 3.14% (inactive).

With `CC1(C)[C@@H](OC(=O)CCC(=O)O)CC[C@@]2(C)[C@H]1CC[C@@]1(C)[C@H]2C(=O)C=C2[C@H]3C[C@](C)(C(=O)O)CC[C@]3(C)CC[C@@]21C`, the “activity, negative = inhibition” value was 14.5% (inactive).

As to `Cc1ncc([N+](=O)[O-])n1C[C@H](O)CCl`, the “activity, negative = inhibition” value is -2.61% (inactive).

In the case of `CN[C@H]1[C@H](O)[C@@H](O[C@@H]2[C@H](O)[C@@H](O[C@H]3OC(CN)=CC[C@H]3N)[C@@H](N)C[C@H]2N)OC[C@@]1(C)O`, the “activity, negative = inhibition” value is 1.89% (inactive).

Take `NCc1ccccc1CC(=O)N[C@@H]1C(=O)N2C(C(=O)O)=C(CSc3nnnn3CC(=O)O)CS[C@@H]12`: the “activity, negative = inhibition” value is -0.31% (inactive).

As for `CNC1C(OC2C(O[C@@H]3C(O)C(O)[C@@H](N=C(N)N)C(O)C3N=C(N)N)OC(C)[C@@]2(O)CO)OC(CO)C(O)C1O` (stereo not given in full), the “activity, negative = inhibition” value is -3.15% [at 28.7 µM] (inactive).

Consider `COc1ccc2cc(C(C)CO)ccc2c1` (stereo not given), for which the “activity, negative = inhibition” value was 13.2% [at 28.7 µM] (inactive).

For the molecule `OCC1OC([S-])[C@H](O)C(O)C1O.[Au+]` (stereo not given in full), the “activity, negative = inhibition” value was -0.5% [at 28.7 µM] (inactive).

For `C[C@@H]1Cc2ccccc2N1NC(=O)c1ccc(Cl)c(S(N)=O)c1` (stereo not given in full), the “activity, negative = inhibition” value was 17.3% (inactive).

Turning to `O=C(N/N=C\c1ccc([N+](=O)[O-])o1)c1ccc(O)cc1`, the Potency is 2.82 µM (active).
